± gives the standard deviation.
Experiments:
Assay in all cases: peptide microarray binding signal (635 nm), min-max normalized on array (fraction of array maximum); higher = stronger binding
Details in all cases: peptide region: H3 5-17
[1] = target: T1, HaloTag-ATRX ADD domain (163-292)
T1 chain: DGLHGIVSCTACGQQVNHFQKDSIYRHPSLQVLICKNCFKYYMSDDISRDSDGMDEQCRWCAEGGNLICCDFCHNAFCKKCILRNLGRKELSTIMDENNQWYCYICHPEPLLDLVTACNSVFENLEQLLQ
Summary of the method: (§1)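 For each library, binding signal was taken as the triplicate-spot mean intensity and then min-max scaled. Spots of histone 13-mer peptide–cellulose conjugates on nitrocellulose, printed in triplicate with a Cy3 tracer, were probed for 1 h at 4°C with either biotin-labelled HaloTag reader fusions (10 nM to 1 μM) and streptavidin-Alexa Fluor 647 or rabbit histone antibodies (1:10,000 to 1:2,000) and anti-rabbit Alexa 647. Readout at 635 nm came from an Axon GenePix 4000B.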

[2] = target: HaloTag-ING2 PHD (mouse Ing2 200-280)
Summary of the method: as §1

[3] = target: anti-H3K4me3 antibody ab8580
Summary of the method: as §1

[4] = target: anti-H3K9me3 antibody ab8898
Summary of the method: as §1

[5] = peptide modifications: H3K9me3, binder concentration: 1:2,000 dilution
[6] = peptide modifications: H3K9me3, binder concentration: 1:10,000 dilution
[7] = peptide modifications: H3K9me2 H3K14me2, binder concentration: 1:2,000 dilution
[8] = peptide modifications: H3K9me2 H3K14me2, binder concentration: 1:10,000 dilution
[9] = peptide modifications: H3K9me3 H3K14me3, binder concentration: 1:2,000 dilution
[10] = peptide modifications: H3K9me3 H3K14me3, binder concentration: 1:10,000 dilution
[11] = peptide modifications: H3K9me3 H3S10ph, binder concentration: 1:2,000 dilution
[12] = peptide modifications: H3K9me3 H3S10ph, binder concentration: 1:10,000 dilution
[13] = peptide modifications: H3K9me2 H3K14ac, binder concentration: 1:2,000 dilution
[14] = peptide modifications: H3K9me2 H3K14ac, binder concentration: 1:10,000 dilution
[15] = peptide modifications: H3K9me2 H3K14me3, binder concentration: 1:2,000 dilution
[16] = peptide modifications: H3K9me2 H3K14me3, binder concentration: 1:10,000 dilution
[17] = peptide modifications: H3K9me3 H3K14ac, binder concentration: 1:2,000 dilution
[18] = peptide modifications: H3K9me3 H3K14ac, binder concentration: 1:10,000 dilution
[19] = peptide modifications: H3K9me3 H3K14me2, binder concentration: 1:2,000 dilution
[20] = peptide modifications: H3K9me3 H3K14me2, binder concentration: 1:10,000 dilution
[21] = peptide modifications: H3K14me2, binder concentration: 1:2,000 dilution
[22] = peptide modifications: H3K14me2, binder concentration: 1:10,000 dilution
[23] = peptide modifications: H3K9me3 H3K14me1, binder concentration: 1:2,000 dilution
[24] = peptide modifications: H3K9me3 H3K14me1, binder concentration: 1:10,000 dilution

Binder: QTARKSTGGKAPR [H3 5-17 Q T A R Kme3 S T G G K A P R]
- peptide microarray binding signal ([1]; peptide modifications: H3K9me3, binder concentration: 50 nM): 0.00411 ± 0.00036
- peptide microarray binding signal ([1]; peptide modifications: H3K9me3, binder concentration: 500 nM): 0.00362 ± 0.00095
- peptide microarray binding signal ([2]; peptide modifications: H3K9me3, binder concentration: 10 nM): 0.00448 ± 6.1e-05
- peptide microarray binding signal ([2]; peptide modifications: H3K9me3, binder concentration: 100 nM): 0.002126 ± 2.1e-05
- peptide microarray binding signal [3, 5]: 0.00266 ± 0.00033
- peptide microarray binding signal [3, 6]: 0.00519 ± 0.00032
- peptide microarray binding signal [4, 5]: 0.00814 ± 0.0004
- peptide microarray binding signal [4, 6]: 0.0129 ± 0.0011

Binder: QTARKSTGGKAPR [H3 5-17 Q T A R Kme2 S T G G Kme2 A P R]
- peptide microarray binding signal ([1]; peptide modifications: H3K9me2 H3K14me2, binder concentration: 50 nM): 0.00555 ± 0.0003
- peptide microarray binding signal ([1]; peptide modifications: H3K9me2 H3K14me2, binder concentration: 500 nM): 0.011 ± 0.00059
- peptide microarray binding signal ([2]; peptide modifications: H3K9me2 H3K14me2, binder concentration: 10 nM): 0.00937 ± 0.00041
- peptide microarray binding signal ([2]; peptide modifications: H3K9me2 H3K14me2, binder concentration: 100 nM): 0.00999 ± 0.0011
- peptide microarray binding signal [3, 7]: 0.00672 ± 0.00077
- peptide microarray binding signal [3, 8]: 0.00496 ± 0.00056
- peptide microarray binding signal [4, 7]: 0.175 ± 0.021
- peptide microarray binding signal [4, 8]: 0.0735 ± 0.0023

Binder: QTARKSTGGKAPR [H3 5-17 Q T A R Kme3 S T G G Kme3 A P R]
- peptide microarray binding signal ([1]; peptide modifications: H3K9me3 H3K14me3, binder concentration: 50 nM): 0.00721 ± 0.00063
- peptide microarray binding signal ([1]; peptide modifications: H3K9me3 H3K14me3, binder concentration: 500 nM): 0.00614 ± 0.00023
- peptide microarray binding signal ([2]; peptide modifications: H3K9me3 H3K14me3, binder concentration: 10 nM): 0.00549 ± 0.00022
- peptide microarray binding signal ([2]; peptide modifications: H3K9me3 H3K14me3, binder concentration: 100 nM): 0.00609 ± 0.00036
- peptide microarray binding signal [3, 9]: 0.0344 ± 0.0088
- peptide microarray binding signal [3, 10]: 0.0374 ± 0.015
- peptide microarray binding signal [4, 9]: 0.241 ± 0.054
- peptide microarray binding signal [4, 10]: 0.261 ± 0.13

Binder: QTARKSTGGKAPR [H3 5-17 Q T A R Kme3 Sph T G G K A P R]
- peptide microarray binding signal ([1]; peptide modifications: H3K9me3 H3S10ph, binder concentration: 50 nM): 0.005862 ± 5.4e-05
- peptide microarray binding signal ([1]; peptide modifications: H3K9me3 H3S10ph, binder concentration: 500 nM): 0.0171 ± 0.00064
- peptide microarray binding signal ([2]; peptide modifications: H3K9me3 H3S10ph, binder concentration: 10 nM): 0.00358 ± 0.00073
- peptide microarray binding signal ([2]; peptide modifications: H3K9me3 H3S10ph, binder concentration: 100 nM): 0.0227 ± 0.0053
- peptide microarray binding signal [3, 11]: 0.00466 ± 0.0006
- peptide microarray binding signal [3, 12]: 0.00913 ± 0.0042
- peptide microarray binding signal [4, 11]: 0.362 ± 0.11
- peptide microarray binding signal [4, 12]: 0.273 ± 0.078

Binder: QTARKSTGGKAPR [H3 5-17 Q T A R Kme2 S T G G Kac A P R]
- peptide microarray binding signal ([1]; peptide modifications: H3K9me2 H3K14ac, binder concentration: 50 nM): 0.002382 ± 1.1e-05
- peptide microarray binding signal ([1]; peptide modifications: H3K9me2 H3K14ac, binder concentration: 500 nM): 0.0103 ± 0.00014
- peptide microarray binding signal ([2]; peptide modifications: H3K9me2 H3K14ac, binder concentration: 10 nM): 0.0115 ± 0.001
- peptide microarray binding signal ([2]; peptide modifications: H3K9me2 H3K14ac, binder concentration: 100 nM): 0.00886 ± 0.0033
- peptide microarray binding signal [3, 13]: 0.00225 ± 0.00054
- peptide microarray binding signal [3, 14]: 0.00228 ± 0.00034
- peptide microarray binding signal [4, 13]: 0.0906 ± 0.0013
- peptide microarray binding signal [4, 14]: 0.0371 ± 0.015

Binder: QTARKSTGGKAPR [H3 5-17 Q T A R Kme2 S T G G Kme3 A P R]
- peptide microarray binding signal ([1]; peptide modifications: H3K9me2 H3K14me3, binder concentration: 50 nM): 0.00301 ± 0.00046
- peptide microarray binding signal ([1]; peptide modifications: H3K9me2 H3K14me3, binder concentration: 500 nM): 0.002 ± 0.00021
- peptide microarray binding signal ([2]; peptide modifications: H3K9me2 H3K14me3, binder concentration: 10 nM): 0.00143 ± 1.7e-05
- peptide microarray binding signal ([2]; peptide modifications: H3K9me2 H3K14me3, binder concentration: 100 nM): 0.00106 ± 3e-05
- peptide microarray binding signal [3, 15]: 0.00126 ± 0.00029
- peptide microarray binding signal [3, 16]: 0.00405 ± 0.0015
- peptide microarray binding signal [4, 15]: 0.00464 ± 0.0015
- peptide microarray binding signal [4, 16]: 0.00646 ± 0.0028

Binder: QTARKSTGGKAPR [H3 5-17 Q T A R Kme3 S T G G Kac A P R]
- peptide microarray binding signal ([1]; peptide modifications: H3K9me3 H3K14ac, binder concentration: 50 nM): 0.005862 ± 5.4e-05
- peptide microarray binding signal ([1]; peptide modifications: H3K9me3 H3K14ac, binder concentration: 500 nM): 0.0246 ± 0.0026
- peptide microarray binding signal ([2]; peptide modifications: H3K9me3 H3K14ac, binder concentration: 10 nM): 0.0279 ± 0.0021
- peptide microarray binding signal ([2]; peptide modifications: H3K9me3 H3K14ac, binder concentration: 100 nM): 0.0183 ± 0.013
- peptide microarray binding signal [3, 17]: 0.0646 ± 0.051
- peptide microarray binding signal [3, 18]: 0.089 ± 0.042
- peptide microarray binding signal [4, 17]: 0.781 ± 0.051
- peptide microarray binding signal [4, 18]: 0.939 ± 0.11

Binder: QTARKSTGGKAPR [H3 5-17 Q T A R Kme3 S T G G Kme2 A P R]
- peptide microarray binding signal ([1]; peptide modifications: H3K9me3 H3K14me2, binder concentration: 50 nM): 0.0125 ± 0.00061
- peptide microarray binding signal ([1]; peptide modifications: H3K9me3 H3K14me2, binder concentration: 500 nM): 0.0226 ± 0.0018
- peptide microarray binding signal ([2]; peptide modifications: H3K9me3 H3K14me2, binder concentration: 10 nM): 0.0179 ± 0.0015
- peptide microarray binding signal ([2]; peptide modifications: H3K9me3 H3K14me2, binder concentration: 100 nM): 0.0366 ± 0.016
- peptide microarray binding signal [3, 19]: 0.117 ± 0.017
- peptide microarray binding signal [3, 20]: 0.082 ± 0.012
- peptide microarray binding signal [4, 19]: 0.869 ± 0.044
- peptide microarray binding signal [4, 20]: 1 ± 0.084

Binder: QTARKSTGGKAPR [H3 5-17 Q T A R K S T G G Kme2 A P R]
- peptide microarray binding signal ([1]; peptide modifications: H3K14me2, binder concentration: 50 nM): 0.00956 ± 0.00084
- peptide microarray binding signal ([1]; peptide modifications: H3K14me2, binder concentration: 500 nM): 0.0335 ± 0.0014
- peptide microarray binding signal ([2]; peptide modifications: H3K14me2, binder concentration: 10 nM): 0.0584 ± 0.011
- peptide microarray binding signal ([2]; peptide modifications: H3K14me2, binder concentration: 100 nM): 0.077 ± 0.0071
- peptide microarray binding signal [3, 21]: 0.044 ± 0.004
- peptide microarray binding signal [3, 22]: 0.0224 ± 0.0035
- peptide microarray binding signal [4, 21]: 0.0137 ± 0.00078
- peptide microarray binding signal [4, 22]: 0.00715 ± 0.00071

Binder: QTARKSTGGKAPR [H3 5-17 Q T A R Kme3 S T G G Kme A P R]
- peptide microarray binding signal ([1]; peptide modifications: H3K9me3 H3K14me1, binder concentration: 50 nM): 0.00285 ± 0.00016
- peptide microarray binding signal ([1]; peptide modifications: H3K9me3 H3K14me1, binder concentration: 500 nM): 0.00524 ± 0.00015
- peptide microarray binding signal ([2]; peptide modifications: H3K9me3 H3K14me1, binder concentration: 10 nM): 0.00406 ± 0.00024
- peptide microarray binding signal ([2]; peptide modifications: H3K9me3 H3K14me1, binder concentration: 100 nM): 0.0116 ± 0.00073
- peptide microarray binding signal [3, 23]: 0.00483 ± 0.00038
- peptide microarray binding signal [3, 24]: 0.00251 ± 9.7e-05
- peptide microarray binding signal [4, 23]: 0.175 ± 0.043
- peptide microarray binding signal [4, 24]: 0.0981 ± 0.043
